According to PubChem BioAssay AID1626 (SRMLSC, 2009):
Out of some 220,000 compounds screened, about 2,000 (0.91%) were called active. Roughly 2% stayed inconclusive and do not appear here. Rule as the data show it: inconclusive = inhibition above about 80% without an active follow-up result; inactive = below that; test concentration not stated here. A selection follows. Entries with a potency or affinity are not part of this list.

Test: M. tuberculosis H37Rv growth inhibitors, H37Rv strain (AID 1626);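 also: bacteria incubated seven days before Alamar blue readout; 0% = bacteria only wells and 100% = bacteria with antibiotic wells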
Conditions: active compounds read high, concentration not given here

| Compound | inhibition |
| --- | --- |
| CCCNS(=O)(=O)c1ccc(NC(=O)Cc2cccs2)cc1 | 5.56% (inactive) |
| C/C=C/c1ccc(OCCCCOc2ccccc2C(C)=O)c(OC)c1 | 6.35% (inactive) |
| Brc1cccc(OCCOCCn2ccnc2)c1 | 4.09% (inactive) |
| O=C(NCCN1CCc2ccccc2C1)C1CCN(S(=O)(=O)N2CCC3(CC2)OCCO3)CC1 | -3% (inactive) |
| O=C(NCc1ccco1)c1ccccc1Br | -5.82% (inactive) |
| O=C(NCc1ccco1)c1ccccc1-c1ccccc1 | -5.77% (inactive) |
| O=c1ccnc(SCc2ccccc2Cl)[nH]1 | 3.49% (inactive) |
| CN(C)c1ccccc1C(=O)N1CCCC(C(=O)c2ccc3ccccc3c2)C1 (stereo unspecified) | -4.94% (inactive) |
| CCc1cccc2c1NC(=O)[C@]21[C@@H]2C(=O)N(Cc3ccccc3)C(=O)[C@@H]2[C@@H]2CCCN21 | -9.59% (inactive) |
| CC(C)c1cc(C(=O)N2CCCC(C(=O)c3ccc4ccccc4c3)C2)on1 (stereo unspecified) | 5.22% (inactive) |
| CCn1nc(C)cc1C(=O)N1CCCC(C(=O)c2ccc3ccccc3c2)C1 (stereo unspecified) | 5.72% (inactive) |
| CCc1ccc2c(c1)[C@]1(C(=O)N2)[C@@H]2C(=O)N(Cc3ccccc3)C(=O)[C@@H]2[C@@H]2CCCN21 | 3.94% (inactive) |
| Cc1cccc2c1NC(=O)C21N2CCCC2C(C(=O)c2ccc3ccccc3c2)C12C(=O)Nc1ccccc12 (stereo unspecified) | 21.8% (inactive) |
| Nc1nc(N2CCN(C(=O)c3ccco3)CC2)nc2ccc(Br)cc12 | 10.2% (inactive) |
| Nc1c(Cl)ncnc1N1CCCC1 | -5.84% (inactive) |
| CCCCOCCCNS(=O)(=O)c1ccccc1 | -3.58% (inactive) |
| Cc1cc(Nc2cccc([N+](=O)[O-])c2)c2cccc(C)c2n1 | -6.77% (inactive) |
| Cc1ccccc1C(=O)NNC1CC(=O)N(c2ccc3c(c2)OCCO3)C1=O (stereo unspecified) | -10.4% (inactive) |
| O=C(COC(=O)c1ccc(O)cc1)Nc1cc(C(F)(F)F)ccc1Cl | 0.39% (inactive) |
| CCS(=O)(=O)CCSc1nc2ccccc2o1 | 3.19% (inactive) |
| c1ccc2oc(CCc3nc4ccccc4o3)nc2c1 | 0.98% (inactive) |
| CCC(=O)c1ccc(OCCn2cnc3ccccc32)cc1 | 9.27% (inactive) |
| COc1cc(NC(=O)c2ccco2)c(OC)cc1NC(=O)c1cc(OC)c(OC)c(OC)c1 | 3.83% (inactive) |
| COc1ccc(NC(=O)c2ccco2)c(OC)c1 | -9.54% (inactive) |
| Cc1ccc(-c2nnn(CC(=O)N(CC(=O)NC3CCCCC3)c3ccc(F)c(Cl)c3)n2)o1 | 1.56% (inactive) |
| O=C(Nc1ccccc1)N(Cc1ccc2c(c1)OCO2)Cc1nc2ccccc2c(=O)[nH]1 | 9.11% (inactive) |
